PubChem BioAssay (EPA / NIEHS)
Several values for one entry are separate records, joined by “and”; a condition that tells them apart may be missing. Equal values may be shown once. Some structures have more than one record in an assay (separate samples or runs), and their calls can disagree. Activity calls are given as the source filed them. The calls were made as follows: active = hit-call score of the fitted dose curve at least 0.9, where 1 is the maximum; inactive = score below 0.9.

Read-out: urokinase Plasminogen Activator (uPA), PLAU (gene 5328)
Experiment: BSK_BF4T_uPA: BioMAP Diversity Plus: BF4T Assay for urokinase Plasminogen Activator (uPA) Biomarker Activity (AID 2284275)
Settings: primary human bronchial epithelial cells with fibroblasts
Protocol: BSK_BF4T is a cell-based, multiplexed-readout assay that uses bronchial epithelial cells and dermal fibroblasts, a human vascular primary cell, with measurements taken at 24 hours after chemical dosing in a microplate: 96-well plate.BSK_BF4TA is an assay component measured in the BSK_BF4T assay. It measures uPA antibody related to regulation of gene expression using ELISA technology.Data from the assay component BSK_BF4TA was analyzed at the endpoint, BSK_BF4TA, in the positive analysis fitting direction relative to DMSO as the negative control and baseline of activity. Using a type of binding reporter, gain or loss-of-signal activity can be used to understand protein changes. To generalize the intended target to other relatable targets, this assay endpoint is annotated to the 'protease' intended target family, where the subfamily is 'serine protease'.
The levels of cell surface (or secreted, indicated by the prefix "s") biomarker endpoints were measured by ELISA. Overt cytotoxicity to cells in confluent adherent cultures (all systems other than the BT system) was assessed by measuring total protein levels using sulforhodamine B (SRB) staining in parallel cultures at the time of biomarker measurements, indicated as SRB endpoints. For proliferation assays for adherent cell types, individual cell types are cultured at sub-confluence and relative cell numbers quantified by SRB staining at time points optimized for each system (48 h: 3C and CASM3C systems; 72 h: BT and HDF3CGF systems; 96 h: SAg system). SRB was performed by staining cells with 0.1% SRB after fixation with 10% TCA and reading wells at 560 nm.Viability and proliferation of PBMC (T cells) was quantified by Alamar Blue reduction for the SAg and BT systems. For PBMC viability (referred to as PBMC Cytotoxicity within the assay endpoint names), cells were plated (75,000/well in a 96-well plate) and then chemical samples added for 1 h before addition of activators, SEB and TSST-1 (20 ng/mL final concentration each). Cells were incubated for 90 h. Then, Alamar Blue (20 uL/well) (Invitrogen, Cat DAL1100) was added for 6 h, and the plates were read with a fluorescence microplate reader at 546/580 nm (excitation/emission). For PBMC proliferation, cells were plated and activated as above but incubated for only 16 h prior to addition of Alamar Blue. Plates were read after 6 h.

**Q.** `C=CC(=O)OCCC(F)(F)C(F)(F)C(F)(F)C(F)(F)C(F)(F)C(F)(F)C(F)(F)C(F)(F)F` was tested. Which outcome did it give?
**A.** inactive

**Q.** With `OCC(F)(F)C(F)(F)C(F)(F)C(F)(F)C(F)(F)C(F)(F)C(F)(F)C(F)(F)C(F)(F)C(F)(F)C(F)(F)F` as the molecule, how does the outcome read?
**A.** inactive

**Q.** Which outcome does the source give for `O=P(O)(O)CCC(F)(F)C(F)(F)C(F)(F)C(F)(F)C(F)(F)C(F)(F)C(F)(F)C(F)(F)F` here?
**A.** inactive

**Q.** For `O=P(O)(O)CCC(F)(F)C(F)(F)C(F)(F)C(F)(F)C(F)(F)C(F)(F)F`, which outcome is on record?
**A.** inactive

**Q.** For `O=C(CC(=O)C(F)(F)C(F)(F)C(F)(F)F)c1cccs1`, which AC50 is on record?
**A.** 46.4 µM (active) and 35.8 µM (active)

**Q.** Which outcome does the source give for `O=C(O)CCC(F)(F)C(F)(F)C(F)(F)C(F)(F)C(F)(F)F` here?
**A.** inactive

**Q.** What does the source list for `O=C(O)C(F)(F)OC(F)(F)C(F)(F)OC(F)(F)C(F)(F)OC(F)(F)C(F)(F)C(F)(F)C(F)(F)F`?
**A.** outcome: inactive; AC50: 14.6 µM (active)

**Q.** `CN(CCO)S(=O)(=O)C(F)(F)C(F)(F)C(F)(F)C(F)(F)C(F)(F)C(F)(F)C(F)(F)C(F)(F)F` was tested. Which outcome did it give?
**A.** inactive

**Q.** How did the outcome turn out when `O=C(O)CCC(F)(F)C(F)(F)C(F)(F)C(F)(F)C(F)(F)C(F)(F)F` was run?
**A.** inactive

**Q.** How did the outcome turn out when `O=S(=O)(O)C(F)(F)C(F)(F)C(F)(F)C(F)(F)C(F)(F)C(F)(F)C(F)(F)C(F)(F)C(F)(F)C(F)(F)F` was run?
**A.** inactive

**Q.** Which outcome does the source give for `CN(Cc1cnc2nc(N)nc(N)c2n1)c1ccc(C(=O)N[C@@H](CCC(=O)O)C(=O)O)cc1` here?
**A.** inactive
